M1 PAM = human M1 muscarinic receptor positive allosteric modulators, primary screen, CHO-K1 cells, Fluo-8 calcium fluorescence, 1536-well; activation, % at 3 µM; Muscarinic acetylcholine receptor M1 (Homo sapiens), P11229; CHO-K1 hM1, ACh EC20; 0% = ACh EC20, 100% = maximal ACh; 360,000 tested, 0.088% active; in the data active means activation above about 19%, passing the limit was not always enough
Target sequence (P11229 whole entry, looked up): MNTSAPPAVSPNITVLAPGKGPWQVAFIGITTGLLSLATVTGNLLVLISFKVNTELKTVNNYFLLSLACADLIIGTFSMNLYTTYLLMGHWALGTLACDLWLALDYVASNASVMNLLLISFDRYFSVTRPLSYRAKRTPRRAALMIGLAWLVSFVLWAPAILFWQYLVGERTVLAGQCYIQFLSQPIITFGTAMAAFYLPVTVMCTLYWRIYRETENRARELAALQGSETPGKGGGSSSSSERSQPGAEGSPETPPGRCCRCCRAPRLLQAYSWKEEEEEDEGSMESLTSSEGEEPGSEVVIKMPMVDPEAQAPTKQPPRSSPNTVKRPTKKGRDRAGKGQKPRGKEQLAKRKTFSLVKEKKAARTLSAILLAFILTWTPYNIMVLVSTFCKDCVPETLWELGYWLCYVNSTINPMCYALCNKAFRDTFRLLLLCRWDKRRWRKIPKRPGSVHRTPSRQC
M1 ag parental = counter-screen for M1 agonists: effect in parental CHO-K1 cells; Fluo-8 calcium fluorescence; scaled to maximal ATP response, vehicle zero; activation, % at 3 µM; 360,000 tested, 0.48% active; in the data active means activation above about 15%;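 further: untransfected CHO-K1 host cells lacking M1 receptor as counterscreen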
CHO-K1 Ca PAM = nonselective calcium activators in parental CHO-K1 cells, primary screen, counter-screen for M1 PAM project, cell-based, Fluo-8 calcium fluorescence, full deck, 1536-well; 360,000 tested, 0.02% active; ATP EC20; 0% at ATP EC20, 100% at ATP max; activation, % at 3 µM;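 active means activation above the run cutoff, the mean activation of all test compounds plus 3 SD, cut at about 40% in these data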;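 further: peak over basal fluorescence ratio in a 140 s read after ATP addition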
CHRM1 antagonist = human M1 muscarinic receptor antagonists, primary screen, CHO-K1 cells, Fluo-8 calcium fluorescence, 1536-well; Muscarinic acetylcholine receptor M1 (Homo sapiens), P11229; CHO-K1 hM1, ACh EC80 antagonist; inhibition, % at 3 µM; 360,000 tested, 1.3% active;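 active means percent inhibition above its own plate's cutoff, namely the mean of that plate's compound wells plus 3 SD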;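 further: peak over basal fluorescence ratio during 140 s after agonist addition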
CHO-K1 Ca antag = M1 antagonist counterscreen hit in parental CHO-K1 cells; 360,000 tested, 0.6% active; ATP-induced calcium, Fluo-8 fluorescence; inhibition, % at 3 µM;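 active means inhibition above a per-plate cutoff, the plate's mean sample inhibition plus 3 SD, cut at about 24% in these data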
CHRM1 agonist = human M1 muscarinic receptor agonists, primary screen, Fluo-8 calcium fluorescence, CHO-K1 cells, HTS; CHO-K1 hM1, agonist mode; 0% DMSO, 100% acetylcholine EC100; activation, % at 3 µM; 360,000 tested, 0.33% active;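 active means activation above the run's mean compound activation plus 3 SD, cut at about 16% in these data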;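 further: peak over basal fluorescence ratio within a 140 s kinetic read after compound addition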
Large screens that a line does not name were inactive. Only some compounds are listed: those with a hit (about 2.4% of all), similar ones and a draw of the others.

COc1ccc(S(=O)(=O)Nc2cccc3c2O[C@H](CN(C)C(=O)Nc2ccccc2)[C@@H](C)CN([C@H](C)CO)C3=O)cc1	none
CCOC(=O)C1(CCOC)CCN(C/C=C/c2ccccc2OC)CC1	CHO-K1 Ca antag 31
CC1CCc2c(sc3ncnc(NS(=O)(=O)c4cccs4)c23)C1 (stereo not given)	none
COc1cc(S(=O)(=O)NCC2CCCO2)c(OC)cc1Cl (stereo not given)	M1 PAM 26
Cc1ccc(S(=O)(=O)N2CCN(C(=O)COC(=O)c3ccc(C(C)(C)C)cc3)CC2)c(C)c1	none
CC(C)(C)c1ccc(OCC(=O)N2CCCCCC2)c(Br)c1	none
O=C1c2ccc(Oc3ccc([N+](=O)[O-])cc3)cc2C(=O)N1CCO	M1 ag parental 17
CCOC(=O)C1CCN(C(=O)c2cccc(C(=O)N3CCC(C(=O)OCC)CC3)c2)CC1	none
CC(=O)Nc1c(Cl)cc2c(c1Cl)C(=O)c1ccccc1-2	none
CC(CCc1ccc(O)cc1)NCCC(c1ccccc1)c1ccccc1 (stereo not given)	CHRM1 antagonist 45.3
O=C(CCn1cccc1)NCc1ccc2c(c1)OCO2	CHO-K1 Ca antag 27.3
CCCCNC(=O)C(CC)(ONc1ccccc1C(F)(F)F)c1ccccc1OC (stereo not given)	none
Cc1cc(S(=O)(=O)Nc2ccc(C(=O)NCCN3CCOCC3)cc2)ccc1F	none
c1ccc(COc2ccc(OCCCCN3CCCCC3)cc2)cc1	CHRM1 antagonist 34.6
CCc1sc(C(=O)Nc2ncccc2C)cc1C	none
O=C(Nc1nc(-c2cccc3ccccc23)cs1)c1cnccn1	none
CC(=O)Nc1cccc(C(=O)/C=C/c2ccc(N(C)C)cc2)c1	M1 ag parental 87, CHRM1 antagonist 55, CHO-K1 Ca antag 44, CHRM1 agonist 113
OC[C@@H]1CN(Cc2ccc(F)cc2)C[C@H](n2cnc3c(N4CCCC4)ncnc32)O1	none
CC(C)OC(=O)CSc1nnc(CNc2ccc(Cl)cc2)n1Cc1ccccc1	CHO-K1 Ca antag 36
CCN(CC)CCOCCOC(=O)C(CC)(CC)c1ccccc1	CHRM1 antagonist 38
CCn1ccnc1CNC(=O)c1ccc2oc(C(C)C)nc2c1	CHRM1 antagonist 57
Cc1ccc(S(=O)(=O)NC(=O)NCc2ccccc2)cc1	CHO-K1 Ca antag 28.2
O=C(c1ccccc1)c1ccc(OCC(O)CNCc2ccc(Cl)cc2)cc1 (stereo not given)	M1 ag parental 18
CSc1ccccc1OCc1cc(C(=O)N2CCSCC2)no1	none
COc1ccc(C(=O)OCC(=O)Nc2cccc(C(C)=O)c2)c(OC)c1OC	M1 ag parental 16.2
Cc1oc(-c2ccc(Cl)cc2)nc1CN1CCCC(C(=O)NC2CC2)C1 (stereo not given)	none
COC(=O)[C@H](CCSC)NC(=O)NCCC1=CCCCC1	none
CN1CCN(CCc2nc3cc(NC(=O)c4ccco4)ccc3n2C)CC1	none
CC(C)N1CCN(c2ccncc2S(=O)(=O)N2CCOCC2)CC1	CHRM1 antagonist 48
CCc1ccc(NC(=O)C2=CC=CN3CCS(=O)(=O)N=C23)cc1	none
CCOC(=O)C1CCCN(C(=O)c2ccc(-c3ccccc3Cl)o2)C1 (stereo not given)	none

Assay outcomes from PubChem BioAssay.
